# According to PubChem BioAssay (NCI):
# Compounds without any hit were thinned out: in the full panel of roughly 83,000, 20% have a hit.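 A percent growth of 40 corresponds to 60% growth inhibition; 0 means no net growth; -100 means all cells died. Active threshold: below 10.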 Values without a mark were called inactive. The source made the active and inactive calls.
# Assays:
# Experiment in all cases: NCI-60 one-dose screen, 48 h (100 = growth as untreated, 0 = no growth, -100 = all killed)
# Settings in all cases: 10 µM unless noted
# [1] = test system: SK-MEL-2 melanoma
# [2] = test system: EKVX NSCLC
# [3] = test system: SN12C renal
# [4] = test system: UO-31 renal
# [5] = test system: ACHN renal
# [6] = test system: CAKI-1 renal
# [7] = test system: CCRF-CEM leukemia
# [8] = test system: MOLT-4 leukemia
# [9] = test system: SR leukemia
# [10] = test system: RPMI-8226 leukemia
# [11] = test system: OVCAR-8 ovarian
# [12] = test system: OVCAR-5 ovarian
# [13] = test system: OVCAR-4 ovarian
# [14] = test system: SK-OV-3 ovarian
# [15] = test system: IGROV1 ovarian
# [16] = test system: OVCAR-3 ovarian
# [17] = test system: HS 578T breast
# [18] = test system: NCI/ADR-RES ovarian
# [19] = test system: A498 renal
# [20] = test system: TK-10 renal
Compound,growth [1],growth [2],growth [3],growth [4],growth [5],growth [6],growth [7],growth [8],growth [9],growth [10],growth [11],growth [12],growth [13],growth [14],growth [15],growth [16],growth [17],growth [18],growth [19],growth [20]
N#Cc1c(-c2cccs2)cc(-c2cnccn2)nc1SCC(=O)c1ccc(F)cc1,102%,58.9%,80.3%,54.7%,92.2%,59.7%,94.5%,92.7%,81.3%,97.7%,99.5%,88%,76%,104%,78.1%,118%,94.2%,96.4%,–,–
CC1(C)CC[C@]23CC[C@]4(C)[C@H](CC[C@@H]5[C@@]6(C)CCCN(CO)C(C)(C)[C@@H]6CC[C@]54C)[C@H]2[C@H]1OC3,98.4%,90.9%,89.6%,76.7%,96.7%,62.1%,58.5%,35.4%,1.43% (active),21.8%,101%,95.9%,–,118%,69%,66.6%,91.3%,101%,107%,–
N#Cc1c(-c2cccs2)cc(-c2cnccn2)nc1SCC(=O)Nc1ccc(Br)cc1,106%,57.6%,87.7%,58.4%,64.5%,64.4%,83.4%,89.5%,79.5%,99.5%,94.6%,86.7%,73.8%,97.6%,64.8%,96.3%,68.6%,85.8%,6.18% (active),–
CS(=O)(=O)Nc1cc(-c2ccc3ncc(C#N)c(N[C@H](CO)c4ccccc4)c3c2)cnc1Cl,10.3%,66.9%,31.1%,43.4%,81.4%,33.3%,–,14.7%,20.7%,64.2%,56.2%,74.1%,54%,81.1%,3.75% (active),24%,13.7%,97.8%,7.35% (active),–
CCOC(=O)C1=NNC(c2ccc(Cl)cc2)C1C(=O)N1C(=S)NC(=O)C1CC(C)C (centres undefined),110%,84.5%,99.4%,81.4%,93.3%,85.2%,100%,89.5%,96.8%,95%,100%,101%,96.5%,93.5%,77.1%,113%,98.6%,99.9%,–,–
Cc1ccc2c(c1)C(=O)/C(=C/c1cccc(F)c1)S2,–,98.5%,101%,88.4%,102%,85.8%,104%,106%,101%,84.6%,103%,105%,99.7%,99%,97.7%,–,104%,109%,–,123%
Cc1cc(C)c(N2C(=O)CC(Nc3ccc(Cl)cc3Cl)C2=O)c(C)c1 (centres undefined),–,102%,98.2%,85.9%,103%,87.6%,105%,103%,97.5%,99.9%,101%,100%,102%,108%,104%,–,95.8%,107%,–,109%
CCc1cccc2c3c(sc12)C(c1ccc(Cl)cc1)C(C#N)=C(/N=C/c1ccc(Cl)cc1)O3 (centres undefined),31%,45.8%,33.9%,39.9%,41.7%,–,13%,30.2%,13.9%,8.79% (active),28.1%,32.9%,79.1%,55.4%,28.1%,-14.2% (active),8.08% (active),5.33% (active),-4.9% (active),–
Cc1nc(-c2ccccc2O)ccc1C(=O)N=Nc1c(O)[nH]c2ccc(Br)cc12,104%,79.6%,95.1%,73%,91.5%,–,–,102%,101%,87.9%,97.9%,101%,–,97.7%,89.7%,103%,91.6%,99.6%,–,–
CNC(=O)c1cc(Oc2ccc3nc(NC(=O)c4cc(N5CCOCC5)cc(C(F)(F)F)c4)sc3c2)ccn1,–,70.7%,83.1%,87.8%,87.9%,82.2%,67.3%,65.5%,27.1%,51.6%,65.5%,97.1%,64.8%,97.9%,99.6%,–,79.2%,80.2%,–,92.3%
O=C(Cn1c(-c2ccccc2)nc2cc(Cl)c(Cl)cc21)N=Nc1c(O)[nH]c2ccc(Cl)cc12,–,75.5%,89.8%,73.7%,74.3%,70.2%,-8.19% (active),72.3%,67.9%,59%,83.5%,80.5%,77.9%,85.6%,87.9%,–,81.3%,72.3%,–,104%
CCCCCCCn1cc2c(NCCc3ccccc3)ncnc2n1,127%,84.8%,93.4%,71.2%,95.1%,78.7%,96.2%,95.4%,85.4%,92.4%,99.9%,108%,101%,113%,97.5%,121%,88.5%,98.7%,95.3%,–
COc1ccc(/C=C(\C#N)C(=O)N2c3ccccc3Sc3ccc(SC)cc32)cc1F,96.2%,97.8%,99.4%,76.2%,88.5%,68.9%,93.9%,82.9%,–,95.6%,91.4%,86.5%,75.4%,100%,91.1%,93.4%,85%,92.7%,79.5%,–
COc1ccc(-n2c(SCc3nnc(NC(=O)c4ccc(Br)cc4)s3)nc3cc(OC)c(OC)cc3c2=O)cc1,–,91.1%,91%,84.2%,97.5%,83.8%,90.9%,105%,101%,104%,94.9%,95.5%,93.8%,108%,102%,–,99%,78.8%,–,118%
COC(=O)c1[nH]nc2c1C1(C(=O)c3cccc4cccc1c34)C(C#N)=C(N)O2 (centres undefined),105%,89.9%,100%,73.4%,99.6%,79.7%,–,111%,115%,104%,92%,101%,97.5%,85.3%,95.5%,–,86.8%,106%,82.1%,–
CC(=O)c1ccc(Nc2nc(SCC(C)C)nc(-c3ccc(F)cc3)c2C#N)cc1,109%,114%,110%,115%,104%,115%,107%,107%,102%,118%,101%,113%,115%,114%,111%,115%,122%,110%,117%,–
Nc1nc(-c2cccc([N+](=O)[O-])c2)c(N=Nc2ccc(Br)cc2)s1,–,8.7% (active),-26.8% (active),-80.3% (active),-96.7% (active),-87.9% (active),31.9%,29.5%,50.7%,15%,-28.7% (active),-12.1% (active),-33.2% (active),-83.7% (active),-13.3% (active),–,0.349% (active),-21.7% (active),–,-96.2% (active)
